In all, about 5,500 compounds went through this assay and about 2,000 (36%) were called active. Another 18% or so got no clear call; they are omitted. No stated cut-off is given here; in the data, active means normalized growth mostly below about 0.91 (no sharp cut-off); inconclusive means no clear call, values can overlap the other calls; inactive means mostly above about 0.92. This is one part of the list.
Assay: chemical genetic growth profiling, strain panel (AID 1159580);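 further: tested at 20 µM; growth read once vehicle control cultures reached saturation at 30 °C; 1 = growth at the plate median or of vehicle wells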
Details: growth OD

Measured: normalized growth

CC1(C)C2CC[C@]3(C)C(C(=O)C=C4[C@@H]5C[C@@](C)(C(=O)O)CC[C@]5(C)CC[C@]43C)[C@@]2(C)CC[C@@H]1OC(=O)CCC(=O)O (stereo partly drawn)
inactive: S. cerevisiae deletion strains, locus YKL009W, strain mrt4, stronger effect = lower value 0.975 | S. cerevisiae deletion strains, locus YKL068W, stronger effect = lower value 0.986 | S. cerevisiae deletion strains, locus YKL085W, strain MDH1 (second series), stronger effect = lower value 0.984 | S. cerevisiae deletion strains, locus YKL085W, strain MDH1, stronger effect = lower value 0.984 | S. cerevisiae deletion strains, locus YKL160W, strain elf1, stronger effect = lower value 0.938 | S. cerevisiae deletion strains, locus YKL190W, strain CNB1, stronger effect = lower value 0.991 | S. cerevisiae deletion strains, locus YKR001C, strain vps1, stronger effect = lower value 0.999 | S. cerevisiae deletion strains, locus YKR026C, strain gcn3, stronger effect = lower value 0.987 | S. cerevisiae deletion strains, locus YKR091W, strain srl3, stronger effect = lower value 0.989 | S. cerevisiae deletion strains, locus YLL001W, strain dnm1, stronger effect = lower value 1 | S. cerevisiae deletion strains, locus YLL026W, stronger effect = lower value 0.977 | S. cerevisiae deletion strains, locus YLL041C, strain sdh2, stronger effect = lower value 0.982 | S. cerevisiae deletion strains, locus YLR027C, strain aat2, stronger effect = lower value 1 | S. cerevisiae deletion strains, locus YLR039C, strain RIC1, stronger effect = lower value 0.944 | S. cerevisiae deletion strains, locus YLR058C, strain SHM2, stronger effect = lower value 0.986 | S. cerevisiae deletion strains, locus YLR102C, strain apc9, stronger effect = lower value 0.996 | S. cerevisiae deletion strains, locus YLR221C, strain rsa3, stronger effect = lower value 1 | S. cerevisiae deletion strains, locus YLR258W, strain gsy2, stronger effect = lower value 0.98 | S. cerevisiae deletion strains, locus YLR262C, strain YPT6 (second series), stronger effect = lower value 0.962 | S. cerevisiae deletion strains, locus YLR262C, strain YPT6, stronger effect = lower value 0.91 | S. cerevisiae deletion strains, locus YLR268W, strain sec22, stronger effect = lower value 0.998 | S. cerevisiae deletion strains, locus YLR320W, strain mms22, stronger effect = lower value 0.999 | S. cerevisiae deletion strains, locus YLR330W, strain CHS5, stronger effect = lower value 0.992 | S. cerevisiae deletion strains, locus YLR342W, strain FKS1 (second series), stronger effect = lower value 0.995 | S. cerevisiae deletion strains, locus YLR342W, strain FKS1, stronger effect = lower value 0.985 | S. cerevisiae deletion strains, locus YLR357W, strain rsc2, stronger effect = lower value 0.967 | S. cerevisiae deletion strains, locus YLR370C, strain arc18, stronger effect = lower value 0.967 | S. cerevisiae deletion strains, locus YLR371W, strain rom2, stronger effect = lower value 1 | S. cerevisiae deletion strains, locus YLR384C, strain iki3, stronger effect = lower value 0.983 | S. cerevisiae deletion strains, locus YLR418C, strain cdc73, stronger effect = lower value 0.968 | S. cerevisiae deletion strains, locus YML016C, strain PPZ1, stronger effect = lower value 1 | S. cerevisiae deletion strains, locus YML032C, strain rad52, stronger effect = lower value 0.994 | S. cerevisiae deletion strains, locus YML120C, strain ndi1, stronger effect = lower value 0.997 | S. cerevisiae deletion strains, locus YML124C, strain tub3, stronger effect = lower value 1 | S. cerevisiae deletion strains, locus YMR058W, strain fet3, stronger effect = lower value 1.04 | S. cerevisiae deletion strains, locus YMR078C, strain ctf18, stronger effect = lower value 0.976 | S. cerevisiae deletion strains, locus YMR125W, strain sto1, stronger effect = lower value 0.975 | S. cerevisiae deletion strains, locus YMR129W, stronger effect = lower value 0.99 | S. cerevisiae deletion strains, locus YMR205C, strain PFK2, stronger effect = lower value 0.97 | S. cerevisiae deletion strains, locus YMR223W, strain ubp8, stronger effect = lower value 0.973 | S. cerevisiae deletion strains, locus YMR231W, strain pep5, stronger effect = lower value 0.978 | S. cerevisiae deletion strains, locus YMR263W, strain SAP30, stronger effect = lower value 1 | S. cerevisiae deletion strains, locus YMR307W, strain GAS1, stronger effect = lower value 1.01 | S. cerevisiae deletion strains, locus YNL067W, strain RPL9B, stronger effect = lower value 1.02 | S. cerevisiae deletion strains, locus YNL071W, strain lat1, stronger effect = lower value 0.994 | S. cerevisiae deletion strains, locus YNL183C, strain NPR1, stronger effect = lower value 0.991 | S. cerevisiae deletion strains, locus YNL209W, strain ssb2, stronger effect = lower value 0.967 | S. cerevisiae deletion strains, locus YNL233W, strain BNI4, stronger effect = lower value 1.03 | S. cerevisiae deletion strains, locus YNL248C, strain rpa49, stronger effect = lower value 0.909 | S. cerevisiae deletion strains, locus YNL250W, strain rad50, stronger effect = lower value 0.949 | S. cerevisiae deletion strains, locus YNL271C, strain bni1, stronger effect = lower value 0.983 | S. cerevisiae deletion strains, locus YNL298W, strain CLA4, stronger effect = lower value 0.997 | S. cerevisiae deletion strains, locus YNL307C, strain MCK1, stronger effect = lower value 0.992 | S. cerevisiae deletion strains, locus YNL322C, strain KRE1 (second series), stronger effect = lower value 0.979 | S. cerevisiae deletion strains, locus YNL322C, strain KRE1, stronger effect = lower value 0.99 | S. cerevisiae deletion strains, locus YNR049C, strain mso1, stronger effect = lower value 0.983 | S. cerevisiae deletion strains, locus YNR052C, strain pop2, stronger effect = lower value 0.975 | S. cerevisiae deletion strains, locus YOL006C, strain TOP1, stronger effect = lower value 1.04 | S. cerevisiae deletion strains, locus YOL012C, strain htz1 1.07 | S. cerevisiae deletion strains, locus YOL147C, strain pex11, stronger effect = lower value 0.989 | S. cerevisiae deletion strains, locus YOR001W, strain rrp6, stronger effect = lower value 1.03 | S. cerevisiae deletion strains, locus YOR061W, strain CKA2, stronger effect = lower value 0.991 | S. cerevisiae deletion strains, locus YOR069W, strain VPS5, stronger effect = lower value 0.982 | S. cerevisiae deletion strains, locus YOR070C, strain gyp1, stronger effect = lower value 0.986 | S. cerevisiae deletion strains, locus YOR080W, strain dia2, stronger effect = lower value 1.01 | S. cerevisiae deletion strains, locus YOR083W, strain WHI5, stronger effect = lower value 0.891 | S. cerevisiae deletion strains, locus YOR106W, strain vam3, stronger effect = lower value 0.896 | S. cerevisiae deletion strains, locus YOR136W, strain idh2, stronger effect = lower value 0.998 | S. cerevisiae deletion strains, locus YOR144C, strain elg1, stronger effect = lower value 1 | S. cerevisiae deletion strains, locus YOR184W, strain ser1, stronger effect = lower value 0.96 | S. cerevisiae deletion strains, locus YOR231W, strain MKK1, stronger effect = lower value 1.06 | S. cerevisiae deletion strains, locus YOR265W, strain rbl2, stronger effect = lower value 0.974 | S. cerevisiae deletion strains, locus YOR270C, strain vph1, stronger effect = lower value 0.867 | S. cerevisiae deletion strains, locus YOR290C, strain snf2, stronger effect = lower value 0.96 | S. cerevisiae deletion strains, locus YOR316C, strain cot1, stronger effect = lower value 0.992 | S. cerevisiae deletion strains, locus YPL051W, strain arl3, stronger effect = lower value 0.966 | S. cerevisiae deletion strains, locus YPL055C, strain LGE1, stronger effect = lower value 1.08 | S. cerevisiae deletion strains, locus YPL078C, strain atp4, stronger effect = lower value 0.962 | S. cerevisiae deletion strains, locus YPL106C, strain sse1, stronger effect = lower value 0.986 | S. cerevisiae deletion strains, locus YPL240C, strain hsp82, stronger effect = lower value 0.978 | S. cerevisiae deletion strains, locus YPL241C, strain CIN2, stronger effect = lower value 0.992 | S. cerevisiae deletion strains, locus YPL256C, strain CLN2, stronger effect = lower value 1.05 | S. cerevisiae deletion strains, locus YPR119W, strain clb2, stronger effect = lower value 0.992 | S. cerevisiae deletion strains, locus YPR141C, strain kar3, stronger effect = lower value 0.999 | S. cerevisiae deletion strains, locus YPR163C, strain tif3, stronger effect = lower value 0.983 | S. cerevisiae deletion strains, locus YPR167C, strain met16, stronger effect = lower value 0.99 | S. cerevisiae deletion strains, strain wtn01, stronger effect = lower value 0.976 | S. cerevisiae strains, strain wild type, stronger effect = lower value 0.991

From PubChem BioAssay AID1159580 (chemical genetic matrix, 2015)
